Source: PubChem BioAssay (NCATS)
Values without a mark were called inactive. How the calls were made is not given here.

Test system: HIV-1 nucleocapsid protein NCp7 (binding to TG oligonucleotide)
Experiment: HIV Nucleocapsid (AID 346);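 further: potency is for inhibitors that block NC binding and lower polarization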
Details: HIV-1 NC / fluorescein-TGTGTGTG probe, fluorescence polarization
Method in brief: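 NCp7 100 nM + fluorescein TG4xF 10 nM; Hepes pH 7.5/250mM NaCl/1uM ZnCl2/0.004% PEG 20000; 1 hr RT; FP, 45 s exposure; oligo-only wells as negative control.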
Potency means the concentration at half of the fitted maximal effect.

| Compound | Potency |
| --- | --- |
| CC(C)CN1CCCC2(CCN(C(=O)c3cccc(F)c3)CC2)C1 | > 20 µM |
| Cc1ccccc1-c1cc(Nc2ccc(F)cc2)ncn1 | > 20 µM |
| CS(=O)(=O)Nc1cccc(-c2cncnc2Nc2ccc(F)cc2)c1 | > 20 µM |
| COCC(=O)N1CCC[C@@]2(CCN(Cc3ccccc3)C2)C1 | > 20 µM |
| COCC(=O)N1CCC2(CC1)CCN(c1ccncc1)CC2 | > 20 µM |
| O=C(Nc1cccc(F)c1)N1CC[C@@]2(CCCN(C(=O)c3csnn3)C2)C1 | > 20 µM |
| Cc1cnc(CNc2cc(-c3cccc(NS(C)(=O)=O)c3)ncn2)cn1 | > 20 µM |
| COCCn1c(=O)c(-c2cccs2)nc2cnc(N3CCOCC3)nc21 | > 20 µM |
| O=C(c1cnccn1)N1CCC[C@@]2(CCN(c3ccccc3)C2)C1 | > 20 µM |
| COc1cccc(Cn2c(=O)cnc3cncnc32)c1 | > 20 µM |
| COc1ccccc1CN1CCC2(CC1)CCN(C(=O)c1c(C)noc1C)CC2 | > 20 µM |
| COc1ncc2nc(-c3ccc(F)cc3)c(=O)n(Cc3cccs3)c2n1 | > 20 µM |
| COCCNc1ncnc2ccc(-c3cccc(OC)c3)cc12 | > 20 µM |
| CN(C)C(=O)c1ccc(-c2nccc(NCc3cccs3)n2)cc1 | > 20 µM |
| CC(C)NC(=O)N1CC[C@@]2(CCCN(C(=O)c3cc(C(F)(F)F)cc(C(F)(F)F)c3)C2)C1 | > 20 µM |
| N#Cc1ccc(CN2CCC3(CC2)CCN(C(=O)c2cccc(F)c2)CC3)cc1 | > 20 µM |
| CN(C)C(=O)c1ccc(-c2cc(-n3ccnc3)ncn2)cc1 | > 20 µM |
| c1ccc(CNc2ncnc3ccc(-c4ccoc4)cc23)cc1 | > 20 µM |
| COc1ccc(Oc2ncc3nc(C)c(=O)n(CCC#N)c3n2)cc1 | > 20 µM |

| Compound | Potency |
| --- | --- |
| Cc1cnc(CNc2ncncc2-c2cccc(NS(C)(=O)=O)c2)cn1 | > 20 µM |
| CCNc1ncc2nc(C)c(=O)n(C3CC3)c2n1 | > 20 µM |
| COc1ccccc1-c1cc(NCc2cnc(C)cn2)ncn1 | > 20 µM |
| N#Cc1ccc(CN2CC[C@@]3(CCCN(C(=O)c4cc(C(F)(F)F)cc(C(F)(F)F)c4)C3)C2)cc1 | > 20 µM |
| O=c1cnc2cnc(Oc3cccc(Cl)c3)nc2n1C[C@H]1CCCO1 | > 20 µM |
| CS(=O)(=O)N1CCC[C@@]2(CCN(C(=O)Nc3ccccc3)C2)C1 | > 20 µM |
| N#Cc1cccc(-c2ccc3ncnc(NCc4ccccc4)c3c2)c1 | > 20 µM |
| Cc1noc(C)c1C(=O)N1CCC2(CCCN(c3ccccc3)C2)CC1 | > 20 µM |
| COc1cccc(-c2nc(NC3CC3)c3ccccc3n2)c1 | > 20 µM |
| Clc1ccccc1-c1nc(NCc2cccnc2)c2ccccc2n1 | > 20 µM |
| Cc1cnc(CNc2ccnc(-c3ccccc3Cl)n2)cn1 | > 20 µM |
| c1ccc(Nc2nc(-c3cccnc3)nc3ccccc23)cc1 | > 20 µM |
| COc1ccc(CNc2ncnc3ccc(-c4cccc(NS(C)(=O)=O)c4)cc23)c(OC)c1 | > 20 µM |
| COc1cccc(-c2nc(NCc3ccc(OC)cc3OC)c3ccccc3n2)c1 | > 20 µM |
| COc1cccc(-c2nccc(NCc3cccs3)n2)c1 | > 20 µM |
| Cc1noc(C)c1C(=O)N1CCC2(CC1)CN(c1ccccn1)C2 | > 20 µM |
| COCCn1c(=O)c(-c2ccc(Cl)cc2)nc2cnc(OC)nc21 | > 20 µM |
| O=c1c(CCc2ccccc2)nc2cncnc2n1C1CC1 | > 20 µM |
